Source: PubChem BioAssay AID1159580 (chemical genetic matrix, 2015)
Where “and” joins values, the source holds several entries; their conditions need not be identical. Equal entries are not always repeated. About 2,000 (36%) of roughly 5,500 compounds were called active. Another 18% or so got no clear call; they are omitted. Cut-off read from the data, not from the text of the source: active = normalized growth mostly below about 0.91 (no sharp cut-off); inconclusive = no clear call, values can overlap the other calls; inactive = mostly above about 0.92. The list shows a part of the results.

Experiment: chemical genetic growth profiling, strain panel (AID 1159580);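 note: tested at 20 µM; growth read once vehicle control cultures reached saturation at 30 °C; 1 = growth at the plate median or of vehicle wells; lower values mean less growth of the strain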
Conditions: S. cerevisiae deletion strains, growth OD

Measured: normalized growth

CC(CCC(=O)O)[C@H]1CCC2C3CC[C@@H]4C[C@H](O)CC[C@]4(C)C3C[C@H](O)[C@@]21C (some centres not stated)
inactive: locus YAL013W, strain DEP1, active compounds read low 1.01 | locus YAL021C, strain ccr4, active compounds read low 1.02 | locus YAL026C, strain drs2, active compounds read low 0.98 | locus YAL030W, strain snc1, active compounds read low 1.01 | locus YBL061C, strain skt5, active compounds read low 0.983 | locus YBR009C, strain hhf1, active compounds read low 1.03 | locus YBR021W, strain FUR4, active compounds read low 1.04 | locus YBR023C, strain chs3, active compounds read low 0.962 | locus YBR171W, strain sec66, active compounds read low 0.989 | locus YBR229C, strain ROT2, active compounds read low 0.987 | locus YBR231C, strain swc5, active compounds read low 1.02 | locus YBR279W, strain paf1, active compounds read low 0.99 | locus YCL011C, strain gbp2, active compounds read low 0.974 | locus YCL016C, strain dcc1, active compounds read low 0.948 | locus YCL029C, strain bik1, active compounds read low 0.977 | locus YCL069W, strain vba3, active compounds read low 0.972 | locus YCR088W, strain abp1, active compounds read low 0.997 | locus YDL005C, strain med2, active compounds read low 0.987 | locus YDL035C, strain GPR1, active compounds read low 0.998 | locus YDL040C, strain nat1, active compounds read low 0.993 | locus YDL074C, strain BRE1, active compounds read low 1 | locus YDL101C, strain DUN1, active compounds read low 1.01 | locus YDL185W, strain tfp1, active compounds read low 1.02 | locus YDL192W, strain arf1, active compounds read low 1 | locus YDR001C, strain nth1, active compounds read low 0.984 | locus YDR069C, strain doa4, active compounds read low 1.01 | locus YDR101C, strain arx1, active compounds read low 1.01 | locus YDR137W, strain rgp1, active compounds read low 0.894 | locus YDR150W, strain NUM1, active compounds read low 1.01 | locus YDR159W, strain sac3, active compounds read low 0.963 | locus YDR162C, strain NBP2, active compounds read low 0.998 | locus YDR195W, strain ref2 1.01 | locus YDR297W, strain sur2, active compounds read low 1 | locus YDR318W, strain mcm21, active compounds read low 0.981 | locus YDR334W, strain swr1, active compounds read low 0.98 | locus YDR335W, strain msn5, active compounds read low 0.982 | locus YDR388W, active compounds read low 0.996 | locus YDR392W, strain spt3, active compounds read low 0.884 | locus YDR502C, strain sam2, active compounds read low 1.02 | locus YEL003W, strain gim4, active compounds read low 1.03 | locus YEL037C, strain rad23, active compounds read low 0.979 | locus YEL061C, strain CIN8 (second series), active compounds read low 1.01 | locus YEL061C, strain CIN8, active compounds read low 1.01 | locus YER015W, strain faa2, active compounds read low 1 | locus YER016W, strain bim1, active compounds read low 0.975 | locus YER110C, active compounds read low 0.982 | locus YER111C, strain swi4, active compounds read low 1 | locus YER155C, strain BEM2 (second series), active compounds read low 1.06 | locus YER155C, strain BEM2, active compounds read low 1.03 | locus YER167W, strain BCK2, active compounds read low 1.01 | locus YFR010W, strain ubp6, active compounds read low 1.02 | locus YGL078C, strain dbp3, active compounds read low 1.02 | locus YGL086W, strain mad1, active compounds read low 1.02 | locus YGL167C, strain pmr1, active compounds read low 0.999 | locus YGL173C, strain kem1, active compounds read low 0.992 | locus YGL227W, strain vid30, active compounds read low 1.01 | locus YGL240W, strain doc1, active compounds read low 1.01 | locus YGL248W, strain PDE1, active compounds read low 1.03 | locus YGL253W, strain hxk2, active compounds read low 0.955 | locus YGR078C, strain PAC10, active compounds read low 1.08 | locus YGR135W, strain pre9, active compounds read low 1.04 | locus YHR013C, strain ard1, active compounds read low 0.948 | locus YHR027C, strain rpn1, active compounds read low 1 | locus YHR030C, strain SLT2, active compounds read low 1.01 and 1.04 | locus YHR079C, strain IRE1 (second series), active compounds read low 0.981 | locus YHR079C, strain IRE1, active compounds read low 1.05 | locus YHR094C, strain hxt1, active compounds read low 0.991 | locus YHR129C, strain ARP1, active compounds read low 1.02 | locus YHR142W, strain chs7, active compounds read low 0.926 | locus YHR200W, strain rpn10, active compounds read low 1.02 | locus YIL066C, strain RNR3, active compounds read low 0.999 | locus YIL073C, strain SPO22, active compounds read low 1.06 | locus YIL125W, strain kgd1, active compounds read low 0.988 | locus YIR030C, strain dcg1, active compounds read low 1.01 | locus YJL092W, strain hpr5, active compounds read low 0.999 | locus YJL095W, strain BCK1 (second series), active compounds read low 0.991 | locus YJL095W, strain BCK1, active compounds read low 1.04 | locus YJL115W, strain asf1, active compounds read low 0.986 | locus YJL129C, strain trk1, active compounds read low 0.959 | locus YJL134W, strain LCB3, active compounds read low 1.01 | locus YJL154C, strain vps35, active compounds read low 1.01 | locus YJL164C, strain tpk1, active compounds read low 1 | locus YJL166W, strain qcr8, active compounds read low 1.02 | locus YJL168C, strain set2, active compounds read low 0.98 | locus YJL187C, strain SWE1 (second series), active compounds read low 1.04 | locus YJR043C, strain POL32, active compounds read low 1.01 | locus YJR066W, strain TOR1, active compounds read low 0.99 | locus YKL009W, strain mrt4, active compounds read low 0.942 | locus YKL068W, active compounds read low 0.989 | locus YKL085W, strain MDH1 (second series), active compounds read low 0.975 | locus YKL085W, strain MDH1, active compounds read low 0.975 | locus YKL160W, strain elf1, active compounds read low 0.937 | locus YKR001C, strain vps1, active compounds read low 1.01 | locus YKR026C, strain gcn3, active compounds read low 1 | locus YKR091W, strain srl3, active compounds read low 0.988 | locus YLL001W, strain dnm1, active compounds read low 1.01 | locus YLL026W, active compounds read low 1 | locus YLL041C, strain sdh2, active compounds read low 0.994 | locus YLR027C, strain aat2, active compounds read low 0.991 | locus YLR039C, strain RIC1, active compounds read low 0.941 | locus YLR058C, strain SHM2, active compounds read low 1.01 | locus YLR102C, strain apc9, active compounds read low 0.987 | locus YLR113W, strain HOG1, active compounds read low 0.951 | locus YLR221C, strain rsa3, active compounds read low 1.03 | locus YLR258W, strain gsy2, active compounds read low 0.963 | locus YLR262C, strain YPT6 (second series), active compounds read low 0.935 | locus YLR262C, strain YPT6, active compounds read low 0.925 | locus YLR268W, strain sec22, active compounds read low 0.989 | locus YLR320W, strain mms22, active compounds read low 0.998 | locus YLR330W, strain CHS5, active compounds read low 1.01 | locus YLR342W, strain FKS1 (second series), active compounds read low 0.983 | locus YLR342W, strain FKS1, active compounds read low 0.987 | locus YLR357W, strain rsc2, active compounds read low 1.01 | locus YLR370C, strain arc18, active compounds read low 0.972 | locus YLR371W, strain rom2, active compounds read low 0.985 | locus YLR384C, strain iki3, active compounds read low 0.992 | locus YLR418C, strain cdc73, active compounds read low 1.03 | locus YML016C, strain PPZ1, active compounds read low 1.01 | locus YML032C, strain rad52, active compounds read low 1.01 | locus YML120C, strain ndi1, active compounds read low 1.01 | locus YML124C, strain tub3, active compounds read low 1.01 | locus YMR058W, strain fet3, active compounds read low 1 | locus YMR078C, strain ctf18, active compounds read low 0.981 | locus YMR125W, strain sto1, active compounds read low 0.995 | locus YMR129W, active compounds read low 0.98 | locus YMR205C, strain PFK2, active compounds read low 0.969 | locus YMR223W, strain ubp8, active compounds read low 1.02 | locus YMR231W, strain pep5, active compounds read low 0.99 | locus YMR307W, strain GAS1, active compounds read low 1.03 | locus YNL067W, strain RPL9B, active compounds read low 1.03 | locus YNL071W, strain lat1, active compounds read low 0.99 | locus YNL153C, strain GIM3, active compounds read low 1.03 | locus YNL183C, strain NPR1, active compounds read low 1 | locus YNL209W, strain ssb2, active compounds read low 0.994 | locus YNL233W, strain BNI4, active compounds read low 1.03 | locus YNL248C, strain rpa49, active compounds read low 0.965 | locus YNL250W, strain rad50, active compounds read low 1.01 | locus YNL271C, strain bni1, active compounds read low 0.974 | locus YNL298W, strain CLA4, active compounds read low 0.98 | locus YNL307C, strain MCK1, active compounds read low 0.993 | locus YNL322C, strain KRE1 (second series), active compounds read low 1 | locus YNL322C, strain KRE1, active compounds read low 1.01 | locus YNR049C, strain mso1, active compounds read low 0.988 | locus YNR052C, strain pop2, active compounds read low 1.03 | locus YOL006C, strain TOP1, active compounds read low 1.05 | locus YOL012C, strain htz1 1.39 | locus YOL147C, strain pex11, active compounds read low 1 | locus YOR001W, strain rrp6, active compounds read low 1.03 | locus YOR061W, strain CKA2, active compounds read low 1 | locus YOR069W, strain VPS5, active compounds read low 1 | locus YOR070C, strain gyp1, active compounds read low 1 | locus YOR080W, strain dia2, active compounds read low 0.986 | locus YOR083W, strain WHI5, active compounds read low 0.927 | locus YOR106W, strain vam3, active compounds read low 0.953 | locus YOR136W, strain idh2, active compounds read low 1.02 | locus YOR144C, strain elg1, active compounds read low 0.987 | locus YOR184W, strain ser1, active compounds read low 0.994 | locus YOR231W, strain MKK1, active compounds read low 1.03 | locus YOR265W, strain rbl2, active compounds read low 0.997 | locus YOR270C, strain vph1, active compounds read low 0.942 | locus YOR290C, strain snf2, active compounds read low 0.952 | locus YOR316C, strain cot1, active compounds read low 0.995 | locus YPL051W, strain arl3, active compounds read low 0.958 | locus YPL078C, strain atp4, active compounds read low 0.952 | locus YPL106C, strain sse1, active compounds read low 0.985 | locus YPL240C, strain hsp82, active compounds read low 0.99 | locus YPL256C, strain CLN2, active compounds read low 1.08 | locus YPR119W, strain clb2, active compounds read low 0.992 | locus YPR141C, strain kar3, active compounds read low 0.992 | locus YPR163C, strain tif3, active compounds read low 1 | locus YPR167C, strain met16, active compounds read low 0.996 | strain wtn01, active compounds read low 1.01
